Test results: PubChem BioAssay
“And” between values parts separate entries of the source, which are not always exact repeats. Identical values can stand only once. More than one record can exist for a structure, and the calls need not agree. The source made the active and inactive calls.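 The calls were made as follows, unless noted: active = normalized viability below 100% at a tested concentration; inactive = the rest.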

Legend:
[1] = stimulators of nuclear beta-catenin in C2C12, primary screen, imaging, WNT3A-conditioned medium, mouse C2C12, NPC library (AID 1117326; in the data active = nuclear beta-catenin stimulation mostly above about 4.2%, no sharp cut-off; inactive = mostly below about 10%); settings: stronger effect = higher value
[2] = stimulators of insulin release from INS-1E, primary screen, cell-based, 5 mM glucose, NPC library (AID 1117329;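 active = compound raises insulin release from rat beta cells at 5 mM glucose, no numeric limit stated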); settings: rat INS-1E insulin secretion, at 10 µM, stronger effect = higher value
[3] = growth inhibition of GSK3B-pretreated HCT116 cells – cell-based, CellTiter-Glo, 0.2 to 20 µM (AID 1117336;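 active = compounds lowering colon cancer cell viability after pretreatment blocking the GSK3B kinase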); settings: HCT116 viability after GSK3B inhibitor, at 20 µM, stronger effect = higher value
[4] = inhibition of endothelial tube formation, primary screen, imaging, VEGF stimulated, CD31 staining, tube area, NPC library (AID 1117340;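 active = compound that reduces growth-factor-driven endothelial tube area in a mixed cell culture, no cutoff stated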); settings: VEGF-stimulated ADSC/ECFC co-culture, at 10 µM, stronger effect = higher value
[5] = glucagon-like peptide 1 release enhancers, primary assay, NCI-H716 cell line, NPC library (AID 1117341;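 active = compound raises GLP1 secretion from the human gut endocrine cells, with no numeric limit stated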); settings: NCI-H716 cells, at 10 µM, stronger effect = higher value
[6] = HCT116 colon cancer cell growth inhibition, primary screen, CellTiter-Glo luminescence, NPC library (AID 1117342;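 active = compounds that lower survival of HCT116 colon cancer cells in the luminescence readout, no numeric limit stated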); settings: at 20 µM (top of the series)
[7] = CellTiter-Glo luminescent readout of SW480 viability loss, NPC library primary (AID 1117343;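 active = compounds that lower viability of the colon cancer cells in the luminescence readout, with no numeric limit stated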); settings: CellTiter-Glo luminescence; at 20 µM (top of the series)
[8] = decreased DLD-1 cellular survival, CellTiter-Glo luminescent readout, NPC compound collection, primary HTS (AID 1117346;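 active = compounds that lower survival of DLD-1 colon cancer cells in the luminescence readout, no cutoff given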); settings: DLD-1 viability, CellTiter-Glo luminescence; at 20 µM (top of the series)
[9] = molecular target: 6-phosphogluconate dehydrogenase, decarboxylating (Homo sapiens) (UniProt P52209); experiment: 6PGD enzyme inhibitors, primary screen, biochemical, human, recombinant enzyme, NADPH absorbance (AID 1159550;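 active = at least 20% inhibition of 6-phosphogluconate dehydrogenase activity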); settings: recombinant 6PGD, NADPH absorbance 341 nm; at 10 µM; stronger effect = higher value
Sequence of 6-phosphogluconate dehydrogenase, decarboxylating (Homo sapiens) (P52209 whole entry, looked up): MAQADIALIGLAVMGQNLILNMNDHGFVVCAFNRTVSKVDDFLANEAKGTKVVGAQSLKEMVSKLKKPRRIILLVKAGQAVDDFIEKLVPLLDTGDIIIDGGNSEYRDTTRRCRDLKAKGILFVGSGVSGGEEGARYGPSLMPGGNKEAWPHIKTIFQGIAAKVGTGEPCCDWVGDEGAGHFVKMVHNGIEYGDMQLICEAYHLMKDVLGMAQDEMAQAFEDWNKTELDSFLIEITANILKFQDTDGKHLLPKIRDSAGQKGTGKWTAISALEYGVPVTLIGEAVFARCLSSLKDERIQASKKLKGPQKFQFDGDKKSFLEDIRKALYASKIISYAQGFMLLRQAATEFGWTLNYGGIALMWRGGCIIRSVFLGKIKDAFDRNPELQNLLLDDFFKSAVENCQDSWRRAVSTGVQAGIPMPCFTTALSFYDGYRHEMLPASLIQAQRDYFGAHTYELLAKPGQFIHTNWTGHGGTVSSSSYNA

[10] = modulation of C. elegans fzo-1 (AID 1259413; call rule not given here;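 also: fzo-1 mutant C. elegans worms in liquid wells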); settings: C. elegans fzo-1 modulator screen, mean read-out; stronger effect = higher value
[11] = differential killing of epithelial or mesenchymal cells, primary screen, imaging, PC-3E GFP, TEM4-18 mCherry, co-culture (AID 1345086;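 active = compounds killing one labelled cell type while sparing the other, by normalised counts and ratio limits, not self-fluorescent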;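 as to all read-outs here: cells exposed to compound for 72 h before imaging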;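 as to red/green cell ratio (normalised): normalised mesenchymal count divided by normalised epithelial count so high means epithelial killing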); settings: imaging cell counts, at 1 µM; for red/green cell ratio (normalised): actives lie on both sides, counts scaled to control wells, 1 = unselective
[12] = survival rescue of mitochondrial mutant cells in low glucose, primary screen, MELAS cybrids, Rieske KO mouse fibroblasts, CellTiter-Glo (AID 1508586;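 active = mean z-score across replicates of 1.96 or higher in either the MELAS or the Rieske mutant cell line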;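 also: z relative to plate mean and SD of compound and empty wells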)
[13] = molecular target: NAD(+) hydrolase SARM1 (Homo sapiens) (UniProt Q6SZW1); experiment: SARM1 TIR NADase inhibitors, cell lysate, NAD-Glo luminescence (AID 1508614;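 active = compound whose remaining NAD level is above about 45 nM, limit read from the data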;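 also: higher remaining NAD means stronger inhibition of SARM1 NADase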); settings: SAM-TIR HEK293T lysate NADase, at 1 µM, stronger effect = higher value
Sequence of NAD(+) hydrolase SARM1 (Homo sapiens) (Q6SZW1 whole entry, looked up, the tested form may be a part): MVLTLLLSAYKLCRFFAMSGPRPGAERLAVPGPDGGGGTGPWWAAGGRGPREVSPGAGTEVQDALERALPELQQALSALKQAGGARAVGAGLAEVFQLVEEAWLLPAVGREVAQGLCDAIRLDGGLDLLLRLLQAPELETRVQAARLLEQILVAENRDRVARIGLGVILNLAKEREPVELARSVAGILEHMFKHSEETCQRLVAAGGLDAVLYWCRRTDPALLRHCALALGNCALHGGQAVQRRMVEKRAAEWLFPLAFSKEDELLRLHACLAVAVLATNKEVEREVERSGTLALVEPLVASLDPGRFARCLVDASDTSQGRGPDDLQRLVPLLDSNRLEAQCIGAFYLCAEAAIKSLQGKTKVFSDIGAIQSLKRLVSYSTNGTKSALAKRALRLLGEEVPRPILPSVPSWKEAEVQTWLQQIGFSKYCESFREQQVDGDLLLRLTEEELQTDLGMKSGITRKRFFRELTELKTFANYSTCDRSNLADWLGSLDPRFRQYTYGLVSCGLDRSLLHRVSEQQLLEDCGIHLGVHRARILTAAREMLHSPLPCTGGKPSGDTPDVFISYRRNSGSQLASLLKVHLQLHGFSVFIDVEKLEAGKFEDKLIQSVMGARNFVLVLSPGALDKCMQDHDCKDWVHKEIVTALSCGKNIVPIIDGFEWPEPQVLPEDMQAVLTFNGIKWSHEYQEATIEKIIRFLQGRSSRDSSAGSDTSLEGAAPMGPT

[14] = molecular target: Mitogen-activated protein kinase 7 (Homo sapiens) (UniProt Q13164); experiment: ERK5 transactivation activators in reporter cells, primary screen, cell-based, HTS (AID 1508626;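 active = luciferase signal above three times the same-plate solvent-only control wells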;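 also: luciferase driven by Gal4-ERK5 fusion binding five Gal4 sites before minimal TATA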); settings: HeLa Gal4-ERK5 transactivation, 18 h, at 5 µM, stronger effect = higher value
Sequence of Mitogen-activated protein kinase 7 (Homo sapiens) (Q13164 whole entry, looked up, the tested form may be a part): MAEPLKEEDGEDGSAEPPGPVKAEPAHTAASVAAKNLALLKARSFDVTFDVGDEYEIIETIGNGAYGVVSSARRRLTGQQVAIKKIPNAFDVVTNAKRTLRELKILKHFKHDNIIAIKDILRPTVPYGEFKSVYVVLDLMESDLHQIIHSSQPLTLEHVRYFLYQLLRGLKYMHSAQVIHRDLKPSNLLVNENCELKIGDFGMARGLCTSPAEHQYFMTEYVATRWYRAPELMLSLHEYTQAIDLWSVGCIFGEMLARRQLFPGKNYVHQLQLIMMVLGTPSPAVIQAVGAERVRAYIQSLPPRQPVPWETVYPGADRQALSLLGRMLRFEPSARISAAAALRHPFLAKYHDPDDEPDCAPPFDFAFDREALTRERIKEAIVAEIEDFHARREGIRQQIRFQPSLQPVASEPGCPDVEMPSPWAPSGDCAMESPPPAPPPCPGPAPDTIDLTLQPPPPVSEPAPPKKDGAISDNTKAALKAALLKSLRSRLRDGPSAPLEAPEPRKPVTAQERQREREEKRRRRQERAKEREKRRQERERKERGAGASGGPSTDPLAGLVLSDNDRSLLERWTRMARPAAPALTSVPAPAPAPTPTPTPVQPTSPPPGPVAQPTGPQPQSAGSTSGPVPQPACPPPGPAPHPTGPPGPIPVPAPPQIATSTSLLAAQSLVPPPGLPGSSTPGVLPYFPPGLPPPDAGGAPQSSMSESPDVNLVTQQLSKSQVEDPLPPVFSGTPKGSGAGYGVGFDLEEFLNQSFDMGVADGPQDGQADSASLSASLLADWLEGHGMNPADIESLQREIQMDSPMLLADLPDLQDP

F380Y = experiment: modulators of BK channel variants, profiling panel, selectivity assay, cell-based, U2OS BacMam, thallium flux, beta subunits (AID 1259406;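 active = thallium flux through the channel raised or lowered by more than 3 SD from vehicle-only wells, actives on both sides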;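 also: initial slope of Thallos dye fluorescence rise after thallium is added; log ratio against the mean of 0.3% DMSO vehicle wells on the same plate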); settings: at 30 µM
F380Y/beta1 = experiment: as above; settings: at 30 µM
F380Y/beta2Delta = experiment: as above; settings: at 30 µM
[15] = ovarian cancer cell viability with rucaparib, profiling panel, oncology-focused library, rucaparib conditional (AID 1508598); settings: patient-derived ovarian cancer cells, CellTiter-Glo viability, 144 h, stronger effect = lower value
[16] = ICB984 medulloblastoma cell growth inhibition, synergistic combos for chromothripsis tumors, cisplatin or BGB combos (AID 1671451; call rule not given here;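 also: cells exposed for 96 hours before readout; 0% = vehicle DMSO and 100% = killing by high DMSO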); settings: ICB984 medulloblastoma cells, drug combinations, stronger effect = higher value
[17] = measured here: epithelial PC-3E GFP cell survival
[18] = measured here: mesenchymal TEM4-18 mCherry cell survival
[19] = MELAS cybrid survival, CellTiter-Glo 48 h, stronger effect = higher value
[20] = Rieske KO mouse fibroblast survival, CellTiter-Glo 72 h

c1ccc2[nH]c(-c3cscn3)nc2c1
1.16: normalised cell number [11, 18]
0.655 and 0.153: z-score [12, 20]
inactive: nuclear beta-catenin stimulation ([1]; at 10 µM) 1.5% | insulin secretion stimulation [2] -1.2% | viability decrease [3] -3.75% | tube area decrease [4] 13.1% | GLP1 secretion stimulation [5] 4.2% | inhibition of viability [6] 5.1% | viability decrease (inhibition) [7] -9.9% | viability decrease (inhibition) [8] -17.1% | inhibition [9] 2.18% | mean signal [10] 278 | red/green cell ratio (normalised) [11] 1.18 | remaining NAD [13] 10 nM | luciferase signal [14] 12 AU | log fold change Tl+ flux (F380Y) -0.0155 | log fold change Tl+ flux (F380Y/beta1) -0.00469 | log fold change Tl+ flux (F380Y/beta2Delta) -0.00898
1.4%: nuclear beta-catenin stimulation ([1]; stimulation, at 2 µM)
-0.164 (inactive) and 2.01 (active): z-score [12, 19]
0.98: normalised cell number [11, 17]

Cc1ccc(-c2cc(C(F)(F)F)nn2-c2ccc(S(N)(=O)=O)cc2)cc1
1.13 and 1.16 and 1.29: z-score [12, 20]
inactive: nuclear beta-catenin stimulation ([1]; at 10 µM) 8.6% | insulin secretion stimulation [2] -0.6% | viability decrease [3] -9.9% | tube area decrease [4] 1.2% | GLP1 secretion stimulation [5] 0.7% | inhibition of viability [6] 49% | inhibition [9] 13.7% | mean signal [10] 242 | red/green cell ratio (normalised) [11] 1.22 | z-score [12, 19] -0.312 and 1.24 and 1.08 | viability ([15]; at 0.000305 µM, OCI-C5x cells, with rucaparib 10 µM, 100% = cells with rucaparib alone) 113% | viability ([15]; at 0.000305 µM, OCI-C5x cells, without rucaparib) 107% | viability ([15]; at 0.00122 µM, OCI-C5x cells, with rucaparib 10 µM, 100% = cells with rucaparib alone) 104% | viability ([15]; at 0.00122 µM, OCI-C5x cells, without rucaparib) 111% | viability ([15]; at 0.00488 µM, OCI-C5x cells, with rucaparib 10 µM, 100% = cells with rucaparib alone) 118% | viability ([15]; at 0.00488 µM, OCI-C5x cells, without rucaparib) 107% | viability ([15]; at 0.0195 µM, OCI-C5x cells, with rucaparib 10 µM, 100% = cells with rucaparib alone) 115% | viability ([15]; at 0.0195 µM, OCI-C5x cells, without rucaparib) 120% | viability ([15]; at 0.0781 µM, OCI-C5x cells, with rucaparib 10 µM, 100% = cells with rucaparib alone) 114% | viability ([15]; at 0.0781 µM, OCI-C5x cells, without rucaparib) 117% | viability ([15]; at 0.313 µM, OCI-C5x cells, with rucaparib 10 µM, 100% = cells with rucaparib alone) 117% | viability ([15]; at 0.313 µM, OCI-C5x cells, without rucaparib) 110% | viability ([15]; at 1.25 µM, OCI-C5x cells, with rucaparib 10 µM, 100% = cells with rucaparib alone) 113% | viability ([15]; at 1.25 µM, OCI-C5x cells, without rucaparib) 124% | viability ([15]; at 1.25 µM, OCI-P5x cells, with rucaparib 20 µM, 100% = cells with rucaparib alone) 109% | viability ([15]; at 1.25 µM, OCI-P5x cells, without rucaparib) 105% | viability ([15]; at 5 µM, OCI-C5x cells, with rucaparib 10 µM, 100% = cells with rucaparib alone) 122% | viability ([15]; at 5 µM, OCI-C5x cells, without rucaparib) 131% | viability ([15]; at 5 µM, OCI-P5x cells, with rucaparib 20 µM, 100% = cells with rucaparib alone) 109% | viability ([15]; at 5 µM, OCI-P5x cells, without rucaparib) 105% | remaining NAD [13] 10 nM | luciferase signal [14] 28 AU | log fold change Tl+ flux (F380Y) 0.057 | log fold change Tl+ flux (F380Y/beta1) -0.0387 | log fold change Tl+ flux (F380Y/beta2Delta) -0.0192
active: viability decrease (inhibition) [7] 66.6% | viability decrease (inhibition) [8] 50.1% | viability ([15]; at 0.000305 µM, OCI-P5x cells, with rucaparib 20 µM, 100% = cells with rucaparib alone) 84.7% | viability ([15]; at 0.000305 µM, OCI-P5x cells, without rucaparib) 92.4% | viability ([15]; at 0.00122 µM, OCI-P5x cells, with rucaparib 20 µM, 100% = cells with rucaparib alone) 91.7% | viability ([15]; at 0.00122 µM, OCI-P5x cells, without rucaparib) 91.9% | viability ([15]; at 0.00488 µM, OCI-P5x cells, with rucaparib 20 µM, 100% = cells with rucaparib alone) 93.8% | viability ([15]; at 0.00488 µM, OCI-P5x cells, without rucaparib) 94% | viability ([15]; at 0.0195 µM, OCI-P5x cells, with rucaparib 20 µM, 100% = cells with rucaparib alone) 96.2% | viability ([15]; at 0.0195 µM, OCI-P5x cells, without rucaparib) 88.2% | viability ([15]; at 0.0781 µM, OCI-P5x cells, with rucaparib 20 µM, 100% = cells with rucaparib alone) 96.7% | viability ([15]; at 0.0781 µM, OCI-P5x cells, without rucaparib) 94.3% | viability ([15]; at 0.313 µM, OCI-P5x cells, with rucaparib 20 µM, 100% = cells with rucaparib alone) 66.1% | viability ([15]; at 0.313 µM, OCI-P5x cells, without rucaparib) 56.6%
1.08: normalised cell number [11, 17]
1.32: normalised cell number [11, 18]
0.5%: nuclear beta-catenin stimulation ([1]; stimulation, at 2 µM)

Cn1cnc([N+](=O)[O-])c1Sc1ncnc2nc[nH]c12
0.7%: nuclear beta-catenin stimulation ([1]; stimulation, at 2 µM)
-15.3% and -15.6%: inhibition ([16]; cisplatin combo, at 0.05 µM)
0.345 (inactive) and 1.98 (active): z-score [12, 19]
-23% and 1.4%: inhibition ([16]; cisplatin combo, at 5 µM)
-7.33% and 0.138%: inhibition ([16]; BGB IC20 combo, at 0.005 µM)
-29.3% and -25.2%: inhibition ([16]; cisplatin combo, at 0.5 µM)
inactive: nuclear beta-catenin stimulation ([1]; at 10 µM) 1.2% | insulin secretion stimulation [2] 0.2% | tube area decrease [4] 29.1% | GLP1 secretion stimulation [5] 4.1% | inhibition [9] 2.32% | mean signal [10] 260 | red/green cell ratio (normalised) [11] 0.98 | remaining NAD [13] 10 nM | inhibition ([16]; at 0.5 µM) -19.6% and -22.9% | log fold change Tl+ flux (F380Y) -0.0816 | log fold change Tl+ flux (F380Y/beta1) -0.0302 | log fold change Tl+ flux (F380Y/beta2Delta) -0.0522
-15.3% and -11.2%: inhibition ([16]; BGB IC40 combo, at 0.05 µM)
0.8 and 0.138: z-score [12, 20]
-44% and -68.5%: inhibition ([16]; BGB IC40 combo, at 0.005 µM)
1.11: normalised cell number [11, 18]
-20.7% and -15.2%: inhibition ([16]; measured here: 5 uM single agent, at 5 µM)
active: viability decrease [3] 42% | inhibition of viability [6] 99.5% | viability decrease (inhibition) [7] 77.3% | viability decrease (inhibition) [8] 35.5% | luciferase signal [14] 408 AU
1.13: normalised cell number [11, 17]

CN[C@H]1CC[C@@H](c2ccc(Cl)c(Cl)c2)c2ccccc21
inactive: nuclear beta-catenin stimulation ([1]; at 10 µM) 6.5% | insulin secretion stimulation [2] 11.8% | GLP1 secretion stimulation [5] 7.5% | inhibition [9] -2.43% | mean signal [10] 250 | red/green cell ratio (normalised) [11] 1.12 | z-score [12, 19] -0.257 | luciferase signal [14] 48 AU
0.93: normalised cell number [11, 17]
active: viability decrease [3] 98.7% | tube area decrease [4] 67.1% | inhibition of viability [6] 99.1% | viability decrease (inhibition) [7] 120% | viability decrease (inhibition) [8] 98% | log fold change Tl+ flux (F380Y) 0.286 and 0.195 | log fold change Tl+ flux (F380Y/beta1) 0.844 and 0.685 | log fold change Tl+ flux (F380Y/beta2Delta) 0.62 and 0.894
-1.4%: nuclear beta-catenin stimulation ([1]; stimulation, at 2 µM)
1.05: normalised cell number [11, 18]
0.309: z-score [12, 20]
